Assay outcomes from PubChem.
In the library only some 3.4% were active in any assay of this set; here they are far more common.
FBW7 activator: human FBW7 E3 ligase activation, primary screen; actives 0.13% (n = 650,000); Q969H0; normalized activity (activation), % at 26.1 µM; AlphaScreen FBW7–phospho-cyclin E peptide binding, activator screen; in the data active = normalized activity above about 1.9%;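 also: purified mutant Fbw7 with reduced substrate affinity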
TEAD-YAP inh: TEAD-YAP interaction inhibition; HEK-TIYL cells, TEAD-Gal4/YAP UAS-luciferase luminescence; inhibition, % at 9.12 µM; actives 1.4% (n = 640,000); in the data active = inhibition above about 32%
MITF primary: inhibitors of human MITF; inhibition, % at 2.6 µM; AlphaScreen MITF homodimerization, bead proximity signal; actives 0.91% (n = 650,000); AID 1259374; O75030; in the data active = inhibition above about 50%
GPR151 activ: activators of human GPR151; activation, % at 11.2 µM; actives 1% (n = 650,000); PathHunter beta-arrestin GPR151 cells, luminescence; AID 1508602; in the data active = activation above about 4.9%
Large screens that a line does not name were inactive.

COc1cc(/C=C/C(=O)OCC(=O)C(C)(C)C)ccc1O	none
Cc1ccc(-c2nnc(N3CCN(C(=O)c4ccco4)CC3)c3ccccc23)cc1	FBW7 activator 2.3
COc1ccc2nc(NC(=O)c3sc4ccccc4c3Cl)sc2c1	none
COc1ccc(C2CC(=O)C3=C(C2)NC(C)=C(C(=O)OCCc2ccccc2)C3c2ccccc2OC(C)C)cc1 (stereo not drawn)	none
O=C(NCCc1ccc(O)cc1)c1cccc(-c2ccc(N3CCOCC3)nc2)n1	TEAD-YAP inh 46
CS(=O)(=O)Nc1cccc(-c2ccnc(Nc3cccc(S(N)(=O)=O)c3)n2)c1	TEAD-YAP inh 91
CC1=NN(C(N)=S)C(=O)C1N=Nc1ccccc1O (stereo not drawn)	MITF primary 58
Cc1cc(C)c(NC(=O)CC2Sc3ccccc3NC2=O)c(Cl)c1 (stereo not drawn)	TEAD-YAP inh 37
O=C(NCCn1ccc2ccccc21)c1ccc(-n2cc(NC(=O)c3ccoc3)cn2)cc1	none
Cc1cc(C(=O)NCCN(C)C)n(-c2ccccc2)n1	none
O=C(NC1CCCC1)c1cc(COc2ccc3ncccc3c2)on1	TEAD-YAP inh 40
Cc1ccn2cc(C(=O)Nc3cccc(F)c3)nc2c1	TEAD-YAP inh 58
CCc1ccc(OCC(=O)Nc2nccs2)cc1	TEAD-YAP inh 86
Cc1nc2sc(C(c3ccccc3Cl)N3CCCC3)c(O)n2n1 (stereo not drawn)	none
CCOc1ccc(C(=O)Nc2nnn(C)n2)cc1	none
Cc1ccc(S(=O)(=O)Nc2cccc(N(C)S(C)(=O)=O)c2)cc1	none
Cc1ccc(N=Cc2ccccc2O)cc1F	none
Cc1ccc(CN(Cc2ccco2)C(=S)NCC(=O)NCc2ccc3c(c2)OCO3)cc1	none
COc1ccc(C(=O)c2ccc(N(C)C)cc2)c(OC)c1	TEAD-YAP inh 55
O=C(Sc1cccc2cccnc12)N1CCOCC1	none
O=C(CN1CCOCC1)Nc1ccc(OCc2ccccc2)cc1	TEAD-YAP inh 33
Cc1ccc(/C=C2/SC(=S)N(Cc3cccnc3)C2=O)cc1	none
CSc1ccc(C2N=C(c3ccccc3)NO2)cc1 (stereo not drawn)	none
CN(C)C(=O)/C(=C\c1ccc(N(C)C)cc1)NC(=O)c1ccccc1	none
CC(C)OCCCNC(=O)CCCCCn1c(=S)[nH]c2ccc(Br)cc2c1=O	none
Cn1c(Nc2nc(NC3CC3)c3ncn(-c4ccccc4)c3n2)nc2ccccc21	TEAD-YAP inh 46.5
Fc1ccc2nc(-c3nc4ccc(-c5ccncc5)cc4[nH]3)[nH]c2c1	FBW7 activator 2.6
COC(=O)C1=C(N)OC2=C(C(=O)CC(C)(C)C2)C1c1ccc(F)cc1F (stereo not drawn)	none
NC(=O)CC[C@H](NC(=O)c1ccc(Cl)cc1)C(=O)Nc1ccc(N2CCCCC2)cc1	none
Cc1ccccc1NC(=O)NCc1noc2ccccc12	none
Nc1ccc(N2C(=O)c3ccc(N)cc3C2=O)cc1	TEAD-YAP inh 34.4
CCNC(=O)/C(C#N)=C/c1c(Oc2cccc(C)c2C)nc2ccccn2c1=O	TEAD-YAP inh 42
CCC[n+]1cccc2cc(OC)ccc21	none
O=C(CCc1nnc(Cc2c[nH]c3ccccc23)o1)N1CCCCC1CCc1ccccn1 (stereo not drawn)	none
CC(C)n1cnc2c(NC3CCN(Cc4ccccc4)CC3)nc(Nc3ccccc3)nc21	none
COc1ccc(CN2CCC(C(=O)NCC(C)C)CC2)c(OC)c1	none
CCOC(=O)c1ccc(NC(=O)c2cc([N+](=O)[O-])ccc2Cl)cc1	TEAD-YAP inh 39
CCOC(=O)c1ccccc1OC(=O)Nc1ccccc1	none
COc1ccccc1-c1c(C)nn2c(N3CCC(N4CCCCC4)CC3)cc(C)nc12	none
CC(=O)Nc1cccc(Oc2ccc3c(c2)C(=O)N(c2cccc(OC(C)=O)c2)C3=O)c1	TEAD-YAP inh 46
COC(=O)C(C)OC(=O)c1ccc(Cl)c([N+](=O)[O-])c1 (stereo not drawn)	FBW7 activator 3.0
NC(=O)c1ccsc1NC(=O)/C=C/c1cccs1	TEAD-YAP inh 64
CCN1CCN(C(=O)CCCOc2ccccc2)CC1	TEAD-YAP inh 43
O=C1/C(=C\c2ccc(-n3cncn3)cc2)N=C2SCCCN12	none
COc1cccc(-c2cc(C(=O)Nc3cccc(O)c3)no2)c1	TEAD-YAP inh 89
O=C(CSc1n[nH]c(-c2ccncc2)n1)c1ccc(O)c(O)c1	MITF primary 99
Cc1cccc(-c2nc3scc(CCNS(=O)(=O)c4cc(F)ccc4F)n3n2)c1	none
Fc1cc(-c2nc(Nc3cccc(Cn4ccnc4)c3)ncc2F)cc(N2CCOCC2)c1	TEAD-YAP inh 94
